Source: PubChem BioAssay (NCI)
This is part of a sample that, as a whole, favours compounds with a hit. Of some 83,000 tested, about 20% had one in any assay.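 Each cell line was grown in a 96-well plate and treated with one concentration of compound for 48 hours. Values below 10 were considered active.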 Calls of active or inactive are those of the source.

Tests used:
Assay in all cases: NCI-60 one-dose screen, 48 h (100 = growth as untreated, 0 = no growth, -100 = all killed)
NCI-H226 lung = conditions: 10 µM
NCI-H322M lung = conditions: 10 µM
HOP-62 NSCLC = conditions: 10 µM
NCI-H460 lung = conditions: 10 µM
NCI-H522 lung = conditions: 10 µM
A549/ATCC NSCLC = conditions: 10 µM
COLO 205 colon = conditions: 10 µM
DU-145 prostate = conditions: 10 µM
SF-268 CNS = conditions: 10 µM
SF-295 CNS = conditions: 10 µM
SF-539 CNS = conditions: 10 µM
UACC-257 melanoma = conditions: 10 µM
HT29 colon = conditions: 10 µM
SNB-75 CNS = conditions: 10 µM
U251 CNS = conditions: 10 µM
PC-3 prostate = conditions: 10 µM
SK-MEL-5 melanoma = conditions: 10 µM
UACC-62 melanoma = conditions: 10 µM
SK-MEL-2 melanoma = conditions: 10 µM
HL-60(TB) leukemia = conditions: 10 µM unless noted

Measured: growth

CC[C@]12C=CCN3CC[C@@]4(c5ccc(OC)cc5N(C)[C@H]4[C@@](O)(C(=O)OC)[C@@H]1OC(=O)CCCC[P+](c1ccc(OC)cc1)(c1ccc(OC)cc1)c1ccc(OC)cc1)[C@@H]32
active: NCI-H226 lung -63.6% | NCI-H322M lung -89.6% | HOP-62 NSCLC -80.8% | NCI-H460 lung -87% | NCI-H522 lung -81.9% | A549/ATCC NSCLC -83.7% | COLO 205 colon -64.9% | DU-145 prostate -58.2% | SF-268 CNS -38.1% | SF-295 CNS -93.6% | SF-539 CNS -97.4% | UACC-257 melanoma -93.4% | HT29 colon -63.1% | SNB-75 CNS -95.4% | U251 CNS -95.9% | PC-3 prostate -37.2% | SK-MEL-5 melanoma -97% | UACC-62 melanoma -95.2% | SK-MEL-2 melanoma -91.4%

COCCOCCOCCOc1ccc(-n2cc(-c3ccc(O[C@H]4O[C@@H]5OC6(C)CC[C@H]7[C@H](C)CC[C@@H]([C@H]4C)[C@@]57OO6)cc3)nn2)cc1
active: NCI-H522 lung -21.3% | COLO 205 colon -11.4% | SK-MEL-5 melanoma -24.4%
inactive: NCI-H226 lung 79.7% | NCI-H322M lung 86.1% | HOP-62 NSCLC 73.6% | NCI-H460 lung 70.6% | A549/ATCC NSCLC 60.1% | DU-145 prostate 42.6% | SF-268 CNS 59% | SF-295 CNS 40.4% | SF-539 CNS 47.6% | UACC-257 melanoma 39.7% | HT29 colon 48.1% | SNB-75 CNS 66.5% | U251 CNS 73% | PC-3 prostate 28% | UACC-62 melanoma 37.3% | SK-MEL-2 melanoma 16.8% | HL-60(TB) leukemia 10.1%

C#CCCCN(CCNc1ccnc2cc(Cl)ccc12)C(=O)CCC(=O)O[C@@H]1O[C@@H]2OC3(C)CC[C@H]4[C@H](C)CC[C@@H]([C@H]1C)[C@@]24OO3
active: NCI-H522 lung 8.38% | COLO 205 colon 7.04% | HT29 colon 4.95% | SK-MEL-5 melanoma -36.1% | HL-60(TB) leukemia -26.3%
inactive: NCI-H226 lung 44.9% | NCI-H322M lung 65.1% | HOP-62 NSCLC 58.9% | NCI-H460 lung 40.6% | A549/ATCC NSCLC 40.8% | DU-145 prostate 59.1% | SF-268 CNS 56.9% | SF-295 CNS 33.8% | SF-539 CNS 39.2% | UACC-257 melanoma 29.3% | SNB-75 CNS 67% | U251 CNS 45.7% | PC-3 prostate 37% | UACC-62 melanoma 31.4% | SK-MEL-2 melanoma 43.9%
